Source: PubChem (several laboratories)
Most compounds without a hit are left out; they make up all but 2.1% or so of the library.
Rce1 inhib = yeast Rce1p protease inhibitors, primary screen, biochemical, fluorescence, cell-free homogeneous. CAAX prenyl protease 2 (Saccharomyces cerevisiae (strain ATCC 204508 / S288c)), Q03530. yeast membranes, quenched prenylated peptide cleavage fluorescence. calls only. 290,000 compounds, 0.27% hits. AID 2563, 2010;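 active = fall in fluorescence gain of 50% or more versus controls, with final raw signal at or below 3038400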
PLC-gamma1 inh = PLC-gamma1 enzyme inhibitors, primary screen, biochemical, fluorescence, purified enzyme; fluorogenic substrate; inhibition, % at 12.2 µM; 370,000 compounds, 0.84% hits
PLCb3 inh = human PLC-beta3 inhibitors, primary screen, biochemical, fluorescence; 370,000 compounds, 0.18% hits; inhibition, % at 12.2 µM; AID 720704, 2013; Purified PLC-beta3, fluorogenic substrate; 1-phosphatidylinositol 4,5-bisphosphate phosphodiesterase beta-3 (Homo sapiens), Q01970; in the data active = inhibition above about 11%
Target sequence (Q01970 whole entry, looked up): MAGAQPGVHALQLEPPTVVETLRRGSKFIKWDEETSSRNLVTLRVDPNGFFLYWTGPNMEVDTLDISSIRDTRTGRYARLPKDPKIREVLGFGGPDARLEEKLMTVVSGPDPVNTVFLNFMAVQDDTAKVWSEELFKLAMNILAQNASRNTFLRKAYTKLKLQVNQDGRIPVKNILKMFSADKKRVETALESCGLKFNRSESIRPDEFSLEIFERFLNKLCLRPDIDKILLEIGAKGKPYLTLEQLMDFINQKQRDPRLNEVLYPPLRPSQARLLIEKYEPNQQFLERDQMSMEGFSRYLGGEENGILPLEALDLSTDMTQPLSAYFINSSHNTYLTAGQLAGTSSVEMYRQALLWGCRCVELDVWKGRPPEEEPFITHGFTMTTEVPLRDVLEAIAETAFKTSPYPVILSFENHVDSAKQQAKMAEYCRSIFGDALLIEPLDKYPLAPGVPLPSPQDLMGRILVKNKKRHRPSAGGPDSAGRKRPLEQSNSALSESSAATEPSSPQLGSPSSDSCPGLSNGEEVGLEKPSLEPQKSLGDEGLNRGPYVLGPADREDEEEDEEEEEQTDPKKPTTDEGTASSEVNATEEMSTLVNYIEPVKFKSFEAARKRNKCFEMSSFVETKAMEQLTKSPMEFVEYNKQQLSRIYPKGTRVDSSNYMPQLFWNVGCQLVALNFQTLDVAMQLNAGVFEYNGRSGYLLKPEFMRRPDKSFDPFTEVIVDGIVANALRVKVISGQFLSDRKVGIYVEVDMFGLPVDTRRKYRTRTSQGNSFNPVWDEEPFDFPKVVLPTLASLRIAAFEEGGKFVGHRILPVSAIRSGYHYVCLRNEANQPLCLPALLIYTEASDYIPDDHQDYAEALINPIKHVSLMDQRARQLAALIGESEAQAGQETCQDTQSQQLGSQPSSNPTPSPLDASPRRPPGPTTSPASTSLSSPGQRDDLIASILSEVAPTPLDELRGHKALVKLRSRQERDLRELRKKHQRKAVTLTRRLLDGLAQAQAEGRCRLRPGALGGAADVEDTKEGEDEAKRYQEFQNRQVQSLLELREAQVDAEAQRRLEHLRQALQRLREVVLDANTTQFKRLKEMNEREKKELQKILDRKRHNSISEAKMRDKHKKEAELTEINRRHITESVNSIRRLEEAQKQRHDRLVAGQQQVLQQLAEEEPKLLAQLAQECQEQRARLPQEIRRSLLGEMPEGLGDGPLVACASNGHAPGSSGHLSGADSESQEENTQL
ADAM10 inh = human ADAM10 inhibitors, primary screen, biochemical, QFRET, HTS. recombinant ADAM10, EDANS/DABCYL FRET peptide cleavage, 3 h. Disintegrin and metalloproteinase domain-containing protein 10 (Homo sapiens), O14672. 370,000 compounds, 0.62% hits. inhibition, % at 7 µM;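 active = inhibition above a per-campaign cutoff equal to the mean of compounds falling between control-based bounds plus 3 SD, cut at about 20% in these data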
ADAM17 inh = ADAM17 inhibitors, primary screen, biochemical, QFRET | recombinant ADAM17, EDANS/DABCYL FRET peptide cleavage | Disintegrin and metalloproteinase domain-containing protein 17 (Homo sapiens), P78536 | AID 720648, 2013 | inhibition, % at 6.95 µM | 370,000 compounds, 0.83% hits;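 active = inhibition above the mean of compounds lying between control limits plus 3 SD, set per campaign, cut at about 8.5% in these data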
PLCgamma1 ctr = PLC-gamma1 enzyme inhibitors, counter-screen for PLC-beta3 inhibitor project, biochemical, fluorescence. shares compounds with PLC-gamma1 inh. purified PLC-gamma1, fluorogenic substrate. inhibition, % at 12.3 µM. 3,300 compounds, 3.1% hits. AID 743258, 2014
PLCb3 confirm = PLC-beta3 inhibitor confirmation, biochemical, fluorescence, purified enzyme; 3,300 compounds, 1% hits; inhibition, % at 12.3 µM; fluorogenic substrate fluorescence; shares compounds with PLC-gamma1 inh; in the data active = inhibition above about 11%
Numbers stand for hits; . = inactive; / = no result shown. Cut-off read from the data, not from the text of the source, unless noted: active = inhibition above about 9.5%; inactive = the rest.

SMILES	Rce1 inhib	PLC-gamma1 inh	PLCb3 inh	ADAM10 inh	ADAM17 inh	PLCgamma1 ctr	PLCb3 confirm
CCOC(=O)c1c2c(n(C)c1C)C(=O)C(=O)c1ccc(Br)cc1-2	.	.	.	.	.	/	/
COC(=O)CCCCCCCCCC[N+]1(C)CCCCC1	.	.	11	.	.	.	.
Cc1[nH]c2ccccc2c1C(=O)C(=O)N1CCN(c2ccccc2F)CC1	.	15	.	.	.	.	.
COC(=O)C1=C/CCCN(C(c2ccccc2)c2ccccc2)/C=C\1C(=O)OC	/	.	.	.	.	/	/
Cc1ccc(CC2CC(=O)N(c3nc4ccccc4n3C)C2=O)cc1 (stereo unspecified)	.	12.2	.	.	.	.	.
CCN(CC(=O)NCc1cccs1)S(=O)(=O)c1cc(NC(C)=O)ccc1OC	/	9.6	.	.	.	.	.
Cc1c(C(=O)NCc2ccccc2)sc(=O)n1Cc1ccccc1F	/	.	.	.	.	/	/
COCCCNC(=O)C[C@H]1C[C@@]2(C(=O)OC)C(=C[C@H](C3CCCC3)O[C@@H]2C)N(Cc2ccco2)C1=O	/	.	.	.	.	/	/
CCC(=O)Nc1ccc(C(=O)NNC(=O)COc2cc(C)ccc2C)cc1	.	.	12	.	.	.	.
CN(C)c1nc(-c2ccccn2)nnc1-c1ccccc1	.	.	.	.	.	/	/
CCCCC(=O)Nc1ccc(C(=O)Nc2cccnc2)cc1	.	10.0	.	.	.	.	.
Nc1[nH]c(C(=O)c2ccccc2)c(-c2ccc(Cl)cc2)c1C(=O)c1c[nH]c2cc(F)ccc12	/	.	.	.	.	/	/
O=C(Cn1c(=O)oc2ccccc21)Nc1ccc(Cl)cc1	.	10.6	.	.	.	.	.
Cc1ccc(C)c(N(C(=O)c2nsc(Cl)c2Cl)C(C(=O)NC2CCCC2)c2ccc(O)cc2)c1 (stereo unspecified)	.	.	.	.	.	/	/
CCN1C(=O)/C(=C2\SC(=S)N(c3c(C)n(C)n(-c4ccccc4)c3=O)C2=O)c2ccccc21	.	.	11.0	.	.	.	.
COc1cccc(-c2ncc3ccccc3c2COC(=O)c2ccc(F)cc2)c1	/	.	.	.	.	/	/
CCC(C)N1CC23C=CC(O2)C(C(=O)OCc2ccccc2)C3C1=O (stereo unspecified)	.	.	13.8	.	.	.	.
Cc1ccc2oc(=O)c(/C=C(\O)C(C)(C)C)nc2c1	.	.	.	.	.	/	/
CCCCCCCOC(=O)C[N+](C)(C)CCOC1CC2CCC1(C)C2(C)C (stereo unspecified)	/	9.9	.	.	.	.	.
CN(C)CC(C)(C)CNS(=O)(=O)CC12CCC(CC1=O)C2(C)C (stereo unspecified)	.	.	.	.	.	/	/
C=C1CC2C=C(NC(C)=O)CC(C1)C2 (stereo unspecified)	.	12	.	.	.	.	.
Cc1ccc(C(NC(=O)c2ccccc2)C(Cl)Cl)cc1 (stereo unspecified)	.	.	10.7	.	.	.	.
Cc1ccc(-c2cc(N)n(-c3ccc(F)cc3)n2)cc1	.	13	.	.	.	.	.
O=C(c1ccco1)N1CCN(c2ccccc2F)CC1	.	.	.	.	.	/	/
CCN(CC)CCNC(=O)c1cn(CCOC)c(=O)c2c1c1ccccc1n2C	.	.	.	.	.	/	/
Cc1ccccc1C(=O)NC1CCN(Cc2nnnn2C2CCCC2)CC1	.	13.6	.	.	.	11.6	.
COc1cccc(CO[C@H]2C=C[C@@H](c3ccccc3)O[C@@H]2CO)c1	/	.	.	.	.	/	/
CCOC(=O)Nc1ccc2c(c1)N(C(=O)CCN(C)C)c1ccccc1CC2	.	.	.	.	.	/	/
